Screen size: about 310,000 compounds; about 11,000 (3.5%) were called active. Entries that show only a call come without a potency. Inconclusive results (about 8%) are left out. The sample holds actives, similar compounds and a random draw of the others, so the mix is not that of the screen. Values without a mark were called inactive. Calls follow the shape of the dose curve; as a rule, active = well fitted inhibition curve with a large enough effect; inconclusive = small, poorly fitted or top-dose-only effect, or effect the other way; inactive = flat fitted curve, though single readings scatter.

Here are results for 111 compounds from PubChem BioAssay AID2546 (National Center for Advancing Translational Sciences (NCATS), 2010).
Potency is read from the fitted curve at half-maximal effect.

This assay is described as follows: VP16 counterscreen qHTS for inhibitors of ROR gamma transcriptional activity.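 Also: Gal4-VP16 expression switched on by copper sulfate through the metallothionein promoter; nearly all actives have a fitted effect of over 50% in size.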 Particulars: Drosophila S2 Gal4-VP16 UAS-luciferase, luminescence, 20 h; series mostly up to 53.6 µM. On the technique in general: The purpose of a counterscreen is to sort out artefacts and off-target activity.
As to `C/C(=N/NC(=O)c1ccncc1)c1ccc2c(c1)OCO2`, the Potency result is “inactive”. On to `CCn1c(-c2ccncc2)n[nH]c1=S`, for which the Potency is 11.2 µM (active). Take `CCOC(=O)CC1COCCN1C(=O)c1cc(COc2ccc(F)c(F)c2)on1` (stereo unspecified): the Potency result was “inactive”. For the compound `CS(=O)(=O)N1CCc2nc(-c3ccccc3)sc2C1`, the Potency entry was “inactive”. With `Cc1ccc(NC(=S)Nc2ncccc2C)c(C)c1`, the Potency is 7.08 µM (active).

`Cn1ccnc1SCC(=O)Nc1ccc2c(c1)OCCO2`: the Potency result is “inactive”. Still for that read-out and setting: the result for `CCOc1ccc(CC(=O)NC2CCN(Cc3ccccc3)CC2)cc1` reads “inactive”; that for `Cc1ccc(NS(=O)(=O)c2ccc(C)c(NC(=O)COc3ccc4ccccc4c3)c2)c(C)c1`, “inactive”; that for `O=C(NC1CCN(Cc2ccccc2)CC1)c1c(F)cccc1F`, “inactive”. Same read-out and setting: next, `COc1ccccc1NC(=O)N1CCCC1C(=O)NCc1cccs1` (stereo unspecified): “inactive”; `COc1cccc(NC(=O)[C@H](Cc2c[nH]c3ccccc23)NC(=O)[C@@H]2Cc3ccccc3CN2)c1`: “inactive”; `N#CC1(NC(=O)COC(=O)CCN=C2NS(=O)(=O)c3ccccc32)CCCCC1`: “inactive”. Take `O=C(c1cc(-c2ccc(Cl)cc2)on1)N1CCN(c2ccccc2)CC1`: the Potency result is “inactive”.

Consider `Cc1ccc(OCC(=O)Nc2ccc(S(=O)(=O)Nc3ccccn3)cc2)cc1`, for which the Potency result was “inactive”. For the compound `COc1ccc(-c2nonc2NC(=O)c2oc3ccc(F)cc3c2C)cc1OC`, the Potency result was “inactive”. As for `O=C(COC(=O)c1ccc(Oc2ccccc2)cc1)Nc1nnc(-c2ccccc2)o1`, the Potency was 5.62 µM (active).

`CN(Cc1ccccc1)C(=O)C1CCCN(c2ncnc3c2nc2n3CCCCC2)C1` (stereo unspecified): the Potency result is “inactive”. In the case of `Cc1ccc2cccc(OCCCOc3ccccc3CO)c2n1`, the Potency entry was “inactive”. Consider `O=C(Nc1ccc2cn[nH]c2c1)c1ccc(S(=O)(=O)N2CCOCC2)cc1`, for which the Potency entry is “inactive”. In the case of `COc1ccc(NC(=O)CN2C(=O)COc3ccc(S(=O)(=O)N4CCOCC4)cc32)c(OC)c1`, the Potency result was “inactive”. Still for that read-out and setting: next, `O=S(=O)(NCc1ccccn1)c1ccc(F)cc1`: “inactive”; `CCc1ccc(S(=O)(=O)Nc2cc3c(cc2N2CCCCC2)n(C)c(=O)c(=O)n3C)cc1`: “inactive”. Still for that read-out and setting: next, `Cc1cccc(OCC(=O)NCC(=O)N/N=C/c2ccc(N(C)C)cc2)c1`: “inactive”; `Cc1ccc(S(=O)(=O)N2CCOCC2)cc1C(=O)NCc1ccc(F)cc1`: “inactive”; `CCOc1ccc(S(=O)(=O)Nc2ccc(S(=O)(=O)Nc3cc(OC)ccc3OC)cc2)cc1`: “inactive”. With `Cc1cc(C)c2c(n1)nn1c(-n3ccnc3)cc(C)nc21`, the Potency is 15.8 µM (active). Turning to `C=CCn1c(SCc2csc(C)n2)nc2scc(-c3ccc(C)o3)c2c1=O`, the Potency entry was “inactive”. Still for that read-out and setting: next, `CCn1ccnc1CNC(=O)CC1C(=O)NCCN1CCCc1ccccc1` (stereo unspecified): “inactive”; `CCCCN1C(=S)NC[C@@H]1C(C)CC` (stereo partly specified): 10 µM (active).

On to `COc1cccc(CNC(=O)Cn2c(=O)oc3cc(S(=O)(=O)N4CCCCC4)ccc32)c1`, for which the Potency result is “inactive”. With `CCc1ccc(NC(=O)CS(=O)CC(=O)NCCCc2ccccc2)cc1` (stereo unspecified), the Potency entry is “inactive”. Consider `O=c1c2ccccc2nc2n1C(CSCc1ccccc1)CS2` (stereo unspecified), for which the activity, negative = inhibition is 5.71% [at 0.365 µM].

Turning to `CCn1c2ccccc2c2cc(NC(=O)CNC)ccc21`, the Potency result was “inactive”.

With `CC(C)n1c(-c2ccncc2)n[nH]c1=S`, the Potency entry is “inactive”.

On to `C=CCSc1nnc(N2C(=O)C(O)=C(C(=O)c3ccco3)C2c2ccc(F)cc2)s1` (stereo unspecified), for which the Potency entry is “inactive”. As for `O=C(Nc1cccc([N+](=O)[O-])c1)Nc1ccc(Cl)cn1`, the Potency result is “inactive”. The same measure, in the same setting: next, `COc1ccc(C(=O)NC(=S)Nc2ccccc2N2CCN(S(C)(=O)=O)CC2)cc1OC`: “inactive”; `CCc1ccc(OCC(=O)N(Cc2ccccc2)C2CCS(=O)(=O)C2)cc1` (stereo unspecified): “inactive”; `Fc1ccc(/C=N/Nc2nc(-c3cccnc3)nc3ccccc23)cc1`: “inactive”.

Turning to `CC1CCCN(S(=O)(=O)c2ccc(C(=O)Nc3nnc(-c4ccncc4)o3)cc2)C1` (stereo unspecified), the Potency result was “inactive”. Still for that read-out and setting: the result for `COc1cc(/C=C/C2=CC(C)(C)NC(=S)N2)cc(OC)c1OC` reads 12.6 µM (active). Regarding `C#CC(CCN1CCCCC1)(OC)c1ccccc1` (stereo unspecified), the Potency result is “inactive”. `O=C(Nc1ccn(Cc2ccccc2)n1)c1n[nH]c([N+](=O)[O-])c1Cl`: the Potency was 11.2 µM (active). Same read-out and setting: next, `CC(=O)c1ccc(N2Cc3ccccc3C2)cc1`: “inactive”. With `N#Cc1ccccc1S(=O)(=O)N1CCN(C(=O)c2cc(-c3ccccc3)nn2-c2ccccc2)CC1`, the Potency entry is “inactive”. The same measure, in the same setting: the result for `Cc1cc2oc(=O)cc(CN3CCN(Cc4ccccc4)CC3)c2cc1C` reads “inactive”; that for `COc1ccc(Oc2ncc3nc(C)c(=O)n(-c4ccccc4)c3n2)cc1`, “inactive”; that for `CCCCC(C(=O)NC(C)(C)C)N(Cc1ccccc1)C(=O)c1snc(C(N)=O)c1N` (stereo unspecified), “inactive”.

On to `COc1ccc(C(=O)NC2CCCc3c2cnn3-c2cccc(C)c2C)c(OC)n1` (stereo unspecified), for which the Potency is 12.6 µM (active). As to `CC(C)c1ccc(C2C(C(=O)c3ccco3)=C(O)C(=O)N2CC2CCCO2)cc1` (stereo unspecified), the Potency result is “inactive”.

With `COc1ccccc1CCNC(=O)c1c(C)nn(CC(C)C)c1Cl`, the Potency entry was “inactive”. Regarding `CCOC(=O)c1c(C)[nH]c(=S)c(C#N)c1-c1ccccc1`, the Potency is 17.8 µM (active). `CCCCNC(=O)CN1C(=O)NC(Cc2ccccc2)(Cc2ccccc2)C1=O`: the Potency entry is “inactive”. In the case of `CN(c1cccc(NC(=O)c2ccc(CN3CCc4ccccc4C3)cc2)c1)S(C)(=O)=O`, the Potency entry is “inactive”. On to `CCCc1cc(C(=O)Nc2ccc(Cl)cn2)cs1`, for which the Potency result was “inactive”. `COc1ccccc1/C=N/N1CCN(Cc2ccccc2Cl)CC1`: the Potency entry is “inactive”. As to `Cc1nn(-c2ccccc2)c(C)c1C(=O)OCC(=O)NC(=O)NC1CCCCC1`, the Potency entry was “inactive”.

On to `CCOc1ccc(N(CC(=O)Nc2cccc(OC)c2)S(C)(=O)=O)cc1`, for which the Potency entry is “inactive”.

For the compound `CC1CCN(c2ccc(S(=O)(=O)Nc3cc(C(=O)O)cc(C(=O)O)c3)cc2[N+](=O)[O-])CC1`, the Potency result is “inactive”.

Consider `O=C1Nc2ccccc2/C1=C/c1ccnc2ccccc12`, for which the Potency result was “inactive”. On to `COc1ccc(C(=O)NNC(=S)NC(=O)c2ccccc2)cc1`, for which the Potency was 8.91 µM (active). Same read-out and setting: next, `O=C(CSc1nc(-c2ccccc2)cs1)Nc1cccc([N+](=O)[O-])c1`: “inactive”; `CCc1ccc(-c2cc(C)no2)cc1S(=O)(=O)NCCc1ccc(S(N)(=O)=O)cc1`: “inactive”; `O=C(Nc1sc2c(c1C(=O)O)CCC2)c1ccccc1F`: “inactive”. Same read-out and setting: the result for `CCOC(=O)C1(Cc2ccccc2C)CCCN(C(=O)CCc2c(C)noc2C)C1` (stereo unspecified) reads “inactive”. For the compound `Cc1ccc(S(=O)(=O)N2CCN=C2SCc2c(F)cccc2Cl)cc1`, the Potency entry is “inactive”. On the same count and under the same terms, next, `COc1ccc(C(C[N+](=O)[O-])n2nc(C)cc2C)cc1` (stereo unspecified): 10 µM (active); `CCOc1cc(/C=C(/C#N)c2ccc(Cl)cc2)cc(Cl)c1OCC(=O)O`: 0.794 µM (active); `Nc1c(C(=O)NCc2ccccc2)nnn1Cc1cccc(Cl)c1`: “inactive”. On to `Cc1cc(C(=O)NC2CC(C)(C)Cc3c2cnn3-c2ccccc2)n[nH]1` (stereo unspecified), for which the Potency entry is “inactive”. On to `COc1cccc(NC(=S)NCc2ccccn2)c1`, for which the Potency result was “inactive”.

For `Cn1c(SCC(=O)N2CCCC2)nnc1-c1cccs1`, the Potency result is “inactive”. For `COCCNC(=S)N(CCc1c(C)[nH]c2ccc(C)cc12)Cc1cccnc1`, the Potency entry was “inactive”. Same read-out and setting: next, `CC1=NN(C(=O)CCc2ccccc2O)C(O)(C(F)(F)F)C1` (stereo unspecified): 12.6 µM (active); `CCOC(=O)c1c(NC(=O)C(C)Sc2c[nH]c3ccccc23)sc2c1CCC2` (stereo unspecified): “inactive”; `CC(NC(=S)Nc1ccc(OC(F)F)cc1)c1ccc(F)cc1` (stereo unspecified): 12.6 µM (active). As for `COc1cccc2c(C)c(C(=O)O)[nH]c12`, the Potency was 10 µM (active). Turning to `CCOC(=O)N1CCN(C(=O)C2CCN(c3ncnc4c3sc3cccc(F)c34)CC2)CC1`, the Potency entry is “inactive”. For `CC(C)c1ccc(N2CCN(C(=O)c3ccccc3NC(=O)/C=C(\C(=O)O)c3ccccc3)CC2)cc1`, the Potency was 1.12 µM (active). In the case of `COc1cc(OC)c(C(=O)NCc2ccc3c(c2)OCO3)cc1OC`, the Potency entry is “inactive”.

For `O=C(CSc1ccc(-c2ccccn2)nn1)Nc1ccccc1`, the Potency result was “inactive”. In the case of `COc1cc(/C=N/N2CCN(c3ccccc3)CC2)ccc1OC(C)=O`, the Potency entry was “inactive”. Consider `Cc1c(C)c2ccc(OCC(=O)N3CCN(c4cccc(Cl)c4)CC3)cc2oc1=O`, for which the Potency result was “inactive”.

For the compound `Cc1ccc(-c2cc(C(=O)NN)n[nH]2)o1`, the Potency entry is “inactive”.

On to `CC1CN(C(=S)Nc2ccccc2F)CC(C)O1` (stereo unspecified), for which the Potency entry is “inactive”. On to `O=[N+]([O-])c1ccc2nc(-c3ccccn3)[nH]c2c1`, for which the Potency was 6.31 µM (active). In the case of `CC(=O)NCC(O)c1ccc([N+](=O)[O-])cc1` (stereo unspecified), the Potency result was “inactive”.

As to `NS(=O)(=O)c1ccc(CCNC(=S)Nc2ccc(S(N)(=O)=O)cc2)cc1`, the Potency result is “inactive”.

`COc1ccccc1N1CCN(S(=O)(=O)c2ccc3c(c2)NC(=O)CS3)CC1`: the Potency entry was “inactive”. Turning to `Cc1ccc(S(=O)(=O)N(CC(O)CN2CCCCC2)c2cccc([N+](=O)[O-])c2)cc1` (stereo unspecified), the Potency entry is “inactive”. As to `Cc1cccc(C(=O)N2CCCC(Nc3ccc(C(C)C)cc3)C2)n1` (stereo unspecified), the Potency entry was “inactive”. Same read-out and setting: the result for `C=CCn1c(CCc2ccc(OC(C)C)cc2)n[nH]c1=S` reads “inactive”; that for `COc1ccc(NC(=S)NCC2CCN(c3ccc(OC)cc3)C2)cc1` (stereo unspecified), 4.47 µM (active).

Turning to `COc1ccc(-c2cc(C(F)(F)F)nc(S(C)(=O)=O)n2)cc1OC`, the Potency is 5.62 µM (active). For the compound `Cc1cccc(N2CCN(C(=O)c3cccc(N4C(=O)C5C6C=CC(C6)C5C4=O)c3)CC2)c1C` (stereo unspecified), the Potency result was “inactive”.

On to `CC(C)(C)Cc1nnc(NC(=O)c2cc(-c3ccccc3)nc3ccccc23)s1`, for which the Potency was 12.6 µM (active). Consider `COc1ccc(N)c(OC)c1`, for which the Potency result is “inactive”. With `Fc1ccccc1/C=C1\CCCC2=C1Nc1ncnn1C2c1ccccc1F` (stereo unspecified), the Potency is 3.98 µM (active).

Take `Cc1c(Cl)cccc1NC(=O)NCCCN1CCCC1=O`: the Potency entry was “inactive”.

Turning to `COc1cc(NS(=O)(=O)c2ccc(NC(C)=O)cc2)cc(OC)c1`, the Potency was 20 µM (active). The same measure, in the same setting: next, `COc1ccc(CCNC(=O)C(=O)NCC2OCCN2S(=O)(=O)c2ccc(OC)c(C)c2)cc1` (stereo unspecified): “inactive”.

As to `COc1cccc2c(N/N=C/c3ccco3)cc(C)nc12`, the Potency result is “inactive”. With `CC(C)c1cc(C(=O)N/N=C/C(Br)=C/c2ccccc2)n[nH]1`, the Potency entry is “inactive”. Regarding `O=C(/C=C/c1ccc(Cl)c([N+](=O)[O-])c1)c1cccnc1`, the Potency entry was “inactive”.

Regarding `Cc1ccc(N(C(=O)c2snc(C(N)=O)c2N)C(C(=O)NCC2CCCO2)c2c[nH]c3ccccc23)cc1` (stereo unspecified), the Potency result is “inactive”.

Regarding `Cc1c2cnn(CC(=O)NCc3ccccn3)c(=O)c2c(C)n1Cc1ccc(Cl)cc1`, the Potency entry is “inactive”. As for `CCOc1ccc(NC(=O)CCC(=O)N/N=C/c2ccc([N+](=O)[O-])s2)cc1`, the Potency result was “inactive”. On the same count and under the same terms, next, `COC(=O)c1sccc1NC(=O)COc1ccc(Cl)cc1`: “inactive”. As to `COCCNC(=O)COc1ccc(N(C)S(=O)(=O)c2ccc3ccccc3c2)cc1`, the Potency result is “inactive”. Regarding `O=C(Nc1ccc(NC(=O)c2cccs2)cc1)c1ccc2ccccc2c1`, the Potency result was “inactive”. The same measure, in the same setting: the result for `O=C(O)/C=C/c1ccc2c(c1)OCCO2` reads “inactive”.
